The whole screen tested about 2,300 compounds, of which about 1,100 (48%) were called active. The rule behind the calls is not given here. The set was probably picked from earlier hits. The list shows a part of the results. Entries with a potency or affinity are not part of this list.
Assay: inhibitors in S. typhi counter-screen strain, dose response, counter-screen for PhoP regulon inhibitor project, fluorescence, 4 h (AID 2384)
Conditions: S. typhi GFP reporter counter-screen; series mostly up to 150 µM; inhibition: at the top concentration

SMILES	inhibition
Cc1ccc2nc(/C(C#N)=C\c3ccc(N4CCCCC4)c([N+](=O)[O-])c3)[nH]c2c1	17.9% [at 9.38 µM] (inactive)
CCCCc1cc(=O)oc2cc(C)cc(OCC(=O)NCC3CCC(C(=O)O)CC3)c12 (stereo not drawn)	20.5% (inactive)
Cc1cccc(N2C(=O)CS/C2=N\NC(=O)c2ccc(Br)cc2)c1C	33.8% (inactive)
O=C1c2ccc3c4c(ccc(c24)C(=O)N1c1cccc(O)c1)C(=O)N(c1cccc(O)c1)C3=O	-25.5% (inactive)
Cc1ccc(/C=C2\SC(=S)N(c3cccnc3)C2=O)o1	-11.2% (inactive)
Cc1c(C(=O)O)sc(=S)n1-c1ccc(Cl)cc1	-14.3% (inactive)
CC(=O)NCc1ccc(C(=O)CSc2nnc(-c3ccncc3)n2Cc2ccccc2)o1	5.35% (inactive)
COc1ccc(S(=O)(=O)N[C@H](C(=O)N2CC[C@@]3(O)CCCC[C@H]3C2)c2ccccc2)cc1	8.21% (inactive)
COc1ccc(OC)c(S(=O)(=O)N2CCC(C(=O)NCCc3ccc(OC)c(OC)c3)CC2)c1	11.8% (inactive)
COc1ccc(OC)c(NC(=O)CCNS(=O)(=O)c2ccc3c(c2)c(=O)n(C)c(=O)n3C)c1	-22.5% (inactive)
Clc1ccc(OCc2nn3c(C4CCCCC4)nnc3s2)c(Cl)c1	3.08% (inactive)
O=C(CCCOc1ccc(Cl)cc1Cl)NNC(=O)C1CCC1	-6% (inactive)
CC(C)OC(=O)Cn1c(=O)sc2ccccc21	12.4% (inactive)
CC/C(=N\Nc1ccnc2cc(Cl)ccc12)c1ccc(O)cc1	37.8% (inactive)
Cc1ccc(NC(=O)Cc2ccc(F)cc2)cc1	1.72% (inactive)
Cc1ccc(NC(=O)CS(=O)CC(=O)Nc2ccccc2-c2ccc(C)o2)cc1 (stereo not drawn)	-5.22% (inactive)
CC1CCN(CC(CS(=O)(=O)c2ccc([N+](=O)[O-])cc2)N2CCC(C)CC2)CC1 (stereo not drawn)	5.45% (inactive)
CC1CC(C)CN(S(=O)(=O)c2cccc3cccnc23)C1 (stereo not drawn)	18.1% (inactive)
C=CCN(c1ccccc1)S(=O)(=O)c1cccc2cccnc12	16.4% (inactive)
Cc1cc(C(=O)OCC(=O)Nc2cccc(S(=O)(=O)N3CCOCC3)c2)c(C)o1	13.7% (inactive)

SMILES	inhibition
Cc1nc(N=Nc2ccc(O)cc2)n[nH]1	-1.9% (inactive)
Cc1cccc(-n2ccnc2CN2CCN(C3CCCC3)C(CCO)C2)c1 (stereo not drawn)	10.4% (inactive)
O=C1c2[nH]nc(-c3ccccc3O)c2C(c2ccc(F)cc2)N1CC1CCCO1 (stereo not drawn)	20% (inactive)
COc1ccccc1-c1cc2nc(C)c(CCC(=O)NC(C)CCc3ccco3)c(C)n2n1 (stereo not drawn)	-15.5% (inactive)
O=C(NCCCn1ccnc1)c1cc2c(ccc3ccccc32)o1	2.24% (inactive)
O=C(/C=C/c1ccc(Cl)cc1)NCCCn1ccnc1	0.67% (inactive)
CC(=O)CC1OC(=O)C(Br)=C1NCc1ccccc1 (stereo not drawn)	-3.4% (inactive)
Cc1ccc(-n2c(Cc3noc4ccccc34)n[nH]c2=S)cc1	10.6% (inactive)
CCn1c(-c2ccncc2)n[nH]c1=S	12.1% (inactive)
O=C(OCCCN1C(=O)c2ccccc2C1=O)c1ccco1	-5.7% (inactive)
OCC[C@H]1C[C@H](O)[C@@H](O)[C@@]2(Cc3ccccc3CO2)O1	-6.02% (inactive)
Cc1ccc(N(CC(=O)Nc2c(C)n(C)n(-c3ccccc3)c2=O)S(C)(=O)=O)cc1C	-19.8% (inactive)
Cc1nc2ccccc2nc1N/N=C/c1ccc(O)cc1O	-11.7% (inactive)
Oc1ccc(C=NC2CCCCC2)c(O)c1	3.6% (inactive)
CCN(CCCNC(=O)c1cn(CC)c2ccc(S(=O)(=O)N(C)C)cc2c1=O)c1cccc(C)c1	-22.2% (inactive)
Clc1ccc(CONc2ncnc3nonc23)c(Cl)c1	5.19% (inactive)
COc1ccc(OC)c(C2=NO[C@@H]3C(=O)N(c4cc(Cl)ccc4OC)C(=O)[C@H]23)c1	12.2% (inactive)
CC(C)(C)CC(=O)Nc1nnc(SCC(=O)N2CCCCC2)s1	-8.51% (inactive)
Cc1cc(C)c(S(=O)(=O)Nc2ccccc2C(=O)OCC(=O)NCc2ccccc2)c(C)c1	9.32% (inactive)
CC1Cc2ccccc2N1S(=O)(=O)c1cccc(C(=O)N2CC(=O)Nc3ccccc32)c1 (stereo not drawn)	-16.2% (inactive)

SMILES	inhibition
O=[N+]([O-])c1ccc(-c2cnc(NO)nc2)cc1	-23.9% (inactive)
Cn1c(-c2ccc(Cl)cc2)cnc1N	-7.06% (inactive)
CCC(O)CNc1nc(SC)nc2sc3c(c12)CCN(C)C3 (stereo not drawn)	16.6% (inactive)
c1ccc(CSc2ccc(-c3cccs3)nn2)nc1	4.57% (inactive)
COc1ccc(C(=O)C[n+]2cc(Br)cc3ccccc32)cc1[N+](=O)[O-]	29.9% (inactive)
c1ccc2c(Nc3nnc(-c4ccncc4)s3)cccc2c1	24.4% (inactive)
CC(/C=C\c1cccnc1)=C/C(=O)O	-16.1% (inactive)
O=C(N/N=C/c1cccnc1)c1ccc(F)cc1	10.8% (inactive)
Clc1ccc(N/N=C/c2cccs2)nn1	-13% (inactive)
CSc1nnc(-c2cccc(NC(=S)NN)c2)o1	7.59% (inactive)
Cc1ccc2cc(CN(Cc3ccc(F)cc3)Cc3nnnn3C3CCCC3)c(=O)[nH]c2c1	8.53% (inactive)
Nc1ccc(S(=O)(=O)c2ccc(N)cc2)cc1	-5.09% (inactive)
Cc1ccc(NC(=S)NCc2cccnc2)cc1	5.02% (inactive)
CCc1nnc(NC(=O)c2ccc(S(C)(=O)=O)cc2)s1	-14.3% (inactive)
O=C(O)c1cnn2c1NC(c1cccs1)CC2C(F)(F)F (stereo not drawn)	16.9% (inactive)
CCCn1c(SCc2ccc(Cl)cc2)nc2c1c(=O)[nH]c(=O)n2C	-20.7% (inactive)
NS(=O)(=O)c1ccc(CCNC(=O)C(=O)C2C(=O)Nc3ccccc32)cc1 (stereo not drawn)	-11.2% (inactive)
NS(=O)(=O)c1ccc(CCNS(=O)(=O)c2cccc(C(=O)O)c2)cc1	-9.07% (inactive)
